TDP1 cell noCPT – qHTS for Inhibitors of human tyrosyl-DNA phosphodiesterase 1 (TDP1): qHTS in cells in absence of CPT | 420,000 compounds, 15% hits | AID 686978, 2013 | Potency, µM (top dose mostly 46.2 µM), for the others: at the top dose activity change, negative = growth inhibition, most hits filed as inhibitors | DT40 Tdp1-/- hTDP1 cells, no CPT, ATP luminescence, 48 h; also: potency is read from the fitted curve at half-maximal effect; % is scaled to controls: 0 for no effect and ±100 for the full control effect; nearly all actives have a fitted effect of over 55% in size
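Seeded 400 DT40-hTDP1 cells/well (vehicle DMSO, no 20 nM CPT); pinned compounds; ≥48 hr at 37 °C; CellTiter-Glo luminescence as viability measure.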
DT40 TDP1 CPT – DT40-hTDP1 cell growth loss with CPT; chicken DT40 Tdp1-/-;hTDP1 cells + 20 nM CPT, ATP luminescence, 48 h; 420,000 compounds, 12% hits; Potency, µM (series often up to 46.2 µM), without a hit: at the top dose activity change, negative = growth inhibition, hits mostly inhibitors; also: potency is read from the fitted curve at half-maximal effect; % is scaled to controls: 0 for no effect and ±100 for the full control effect; nearly all actives have a fitted effect of over 55% in size
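Cell growth measured by CellTiter-Glo luminescence after a minimum 48 h, 37 C compound exposure with 20 nM CPT in Tdp1-knockout DT40 cells stably expressing hTDP1, seeded 400/well; qHTS titration format.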
HepG2 viability – counter-screen for TGF-b inhibitors: cytotoxicity in HepG2 cells. HepG2 CAGA-GFP viability, ATP luminescence, 18 h. Potency, µM (series often up to 46.1 µM), for inactives: at the highest dose activity change, negative = cytotoxicity, hits mostly cytotoxic. 410,000 compounds, 0.76% hits; also: potency is read from the fitted curve at half-maximal effect
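CellTiter-Glo luminescence gave cytotoxicity after 18 hours at 37 degrees C. The cells were HepG2 CAGA-GFP in 1% FBS DMEM, stimulated with 500 pg/mL TGF-beta after compound addition. %Activity was normalised to no-cell wells (complete cell-killing) and DMSO (no toxicity), and curves were fitted and classified.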
IL1B secr inh – blocks inflammasome-driven IL-1 beta release | THP-1 LPS/ATP IL-1B secretion, AlphaLISA, 16 h; active compounds read low | activity change, % at 57.5 µM | 360,000 compounds, 4.7% hits | AID 743279; in the data active = activity change below about -50%; inconclusive = mostly about -30% to -49%; also: % is scaled to controls: 0 for no effect and ±100 for the full control effect
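THP-1 cells pretreated 1 hr with compounds (up to 57.5 uM final), then stimulated with LPS (250 ng/mL final) plus ATP (1.25 mM final); secreted IL-1B measured by AlphaLISA after 16 hr, decreased signal indicating inhibition.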
TGFb SMAD3 inh – TGF-b pathway inhibition; HepG2 CAGA-GFP TGF-b/SMAD3 reporter, GFP fluorescence, 18 h; TGF-beta stimulated, 500 pg/mL final; Potency, µM (top dose mostly 46.1 µM), for inactives: at the top dose activity, negative = inhibition, most hits filed as inhibitors; 410,000 compounds, 1.2% hits; AID 588855; also: potency is read from the fitted curve at half-maximal effect; % is scaled to controls: 0 for no effect and ±100 for the full control effect; nearly all actives have a fitted effect of over 65% in size
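Smad-responsive CAGA-GFP expression was quantified in HEPG2 cells exposed to compounds and 500 pg/mL final TGF-beta for 18 h at 37 degrees C; unstimulated wells defined full inhibition.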
TDP1 inh – blocks human tyrosyl-DNA phosphodiesterase 1. Q9NUW8. recombinant TDP1, AlphaScreen DNA substrate cleavage. Potency, µM (highest dose often 130 µM), for inactives: top-dose activity change, negative = inhibition, usual class: inhibitors. 350,000 compounds, 0.28% hits. AID 485290; also: potency is read from the fitted curve at half-maximal effect; % is scaled to controls: 0 for no effect and ±100 for the full control effect; nearly all actives have a fitted effect of over 40% in size
Target sequence (Q9NUW8 whole entry, looked up): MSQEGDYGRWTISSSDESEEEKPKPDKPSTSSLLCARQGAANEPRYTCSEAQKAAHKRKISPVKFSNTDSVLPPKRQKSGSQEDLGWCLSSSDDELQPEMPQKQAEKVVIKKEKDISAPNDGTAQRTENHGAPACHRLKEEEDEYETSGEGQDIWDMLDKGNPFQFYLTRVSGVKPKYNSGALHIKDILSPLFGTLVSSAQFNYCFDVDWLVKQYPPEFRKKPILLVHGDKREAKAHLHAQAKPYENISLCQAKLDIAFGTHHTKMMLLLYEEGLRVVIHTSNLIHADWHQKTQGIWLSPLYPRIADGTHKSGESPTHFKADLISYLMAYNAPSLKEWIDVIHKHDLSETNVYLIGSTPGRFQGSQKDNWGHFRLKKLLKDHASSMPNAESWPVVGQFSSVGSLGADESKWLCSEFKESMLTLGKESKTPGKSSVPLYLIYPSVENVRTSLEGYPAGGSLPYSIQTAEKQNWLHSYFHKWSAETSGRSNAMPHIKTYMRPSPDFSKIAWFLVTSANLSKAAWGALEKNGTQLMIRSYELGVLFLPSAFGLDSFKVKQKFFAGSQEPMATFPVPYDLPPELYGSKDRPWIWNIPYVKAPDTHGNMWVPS
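Tdp1 1 nM final; 15 min RT w/ cpd; substrate 15 nM, 5 min; beads 10 ug/ml, 10 min; AlphaScreen read. Neg ctrl: no enzyme.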
Active calls of the source: *; ? = inconclusive; . = not tested or not shown; [ ] = another dose, or the depositor's remark. Most compounds without a hit are left out; they make up all but 18% or so of the library. Unless noted, calls follow the shape of the dose curve; as a rule, active = well fitted curve in the direction sought with a large enough effect; inconclusive = small, poorly fitted or top-dose-only effect, or another doubt; inactive = no such curve, though single readings can be large; an effect the other way counts as inactive or inconclusive.

SMILES | TDP1 cell noCPT | DT40 TDP1 CPT | HepG2 viability | IL1B secr inh | TGFb SMAD3 inh | TDP1 inh
Cc1c(NC(=O)/C(C#N)=C/c2ccccc2)c(=O)n(-c2ccccc2)n1C | -0.6% | 6.0% | -6.5% | -4.1 | -3.4% | 4.6%
COc1ccccc1CNC(=O)CSc1nc2nc(C)c(Cc3ccccc3Cl)c(C)n2n1 | ? | ? | -22.2% | . | -18.6% | 2.9%
O=C(CN1C(=O)S/C(=C\c2ccc(C(=O)O)cc2)C1=O)Nc1ccccc1 | -1.0% | -2.2% | -10.3% | -3.9 | -3.7% | .
COCCOC(=O)c1c(C)oc2ccc(O)c(CN3CCC(C)CC3)c12 (tested in a mixture with another compound) | ? | ? | -19.2% | -52.3* | -1.9% | .
CNc1oc(Cc2ccccc2)nc1S(=O)(=O)c1ccccc1 | 6.51µM* | 14.6µM* | -63.4% | 0.0 | ? | 9.3%
Cc1nc(SCc2cccc(Oc3ccccc3)c2)n[nH]1 | ? | ? | -33.7% | 25.1 | -14.4% | -1.9%
Cc1ccc2occ(CC(=O)N(Cc3ccccc3Cl)C3CCS(=O)(=O)C3)c2c1 (stereo not given) | 23.1µM* | ? | -4.7% | . | ? | 7.4%
CCC(C)NCCOCCOc1ccc(C)cc1Br (stereo not given) | ? | -25.1% | -18.3% | -27.2 | 12.3% | -9.8%
COc1ccc(S(=O)(=O)N2CCCOC2CNC(=O)C(=O)NCCc2ccco2)cc1C (stereo not given) | 7.31µM* | 5.8µM* | -0.1% | 50.6 | -26.7% | 5.9%
Cc1ccc(OC(C)C(=O)Nc2ccc(Cl)cn2)c([N+](=O)[O-])n1 (stereo not given) | -13.7% | 2.1% | 4.2% | -0.2 | 3.4% | 1.5%
CC(=O)c1nn(-c2ccc(Cl)cc2)c(=O)[nH]c1=O | 0.2% | 1.1% | -2.6% | 0.0 | -3.7% | .
CNC(=O)c1c(NC(=O)c2ccc(S(=O)(=O)N(C)c3ccccc3)cc2)sc2c1CCN(C(C)C)C2 | 18.4µM* | 18.4µM* | -21.1% | 42.9 | -1.2% | 4.6%
COc1ccc(C2=NS(=O)(=O)N(C)C(C(=O)Nc3ccc(OC(F)(F)F)cc3)=C2)cc1 | ? | ? | -34.9% | . | . | 11.4%
CN1CCC(=O)N([C@H](CSc2ccc(Br)cc2)Cc2ccccc2)CC1 | ? | 20.6µM* | -30.8% | ? | -17.0% | 3.5%
CC(=O)Nc1ccc(C(=O)Nc2ccc3c(c2)N(C2CCCC2)C(=O)c2ccccc2S3)cc1 | 16.4µM* | 20.6µM* | -11.2% | . | 17.3% | 8.3%
CC(=O)OC[C@@H]1O[C@@H](O/N=C2/C[C@@H](O)[C@@H](O)[C@@H]3[C@@H]4C(=O)N(c5cccc(Oc6ccccc6)c5)C(=O)[C@H]4CC[C@H]23)[C@H](OC(C)=O)[C@H](OC(C)=O)[C@@H]1OC(C)=O | . | . | . | . | . | 4.8%[21 µM]
CC1CCc2nc3ccccc3c(C(=O)OCC(=O)N3CCc4ccccc43)c2C1 (stereo not given) | 5.8µM* | 8.2µM* | 7.9% | 22.8 | -1.2% | -2.2%
COc1ccc(OCCNC(=O)c2ccccc2OCC(=O)Nc2ccc(NC(C)=O)cc2)cc1 | 14.6µM* | 18.4µM* | -45.6% | 3.4 | -15.7% | 0.0%
CCOC(=O)N1CCN(c2ccc(C(=O)CC)cc2F)CC1 | ? | ? | 11.0% | 2.5 | 28.7% | -2.0%
O=C(COc1ccccc1[N+](=O)[O-])Nc1ccc(-c2nc3ccccc3s2)cc1 | 20.6µM* | 20.6µM* | 1.3% | . | -8.6% | -4.7%
O=C(NCCn1cc(SCc2ccccc2Cl)c2ccccc21)c1cccs1 | ? | 23.1µM* | -31.1% | . | ? | 4.5%
Cc1ccc(S(=O)(=O)CCC(=O)NCc2ccccc2F)cc1 | 1.0% | 4.1% | 10.6% | -1.1 | -3.3% | .
COc1ccc(/C=C/c2nnc(NC(=O)COc3ccc(Cl)cc3)s2)cc1 | ? | ? | 0.4% | . | 2.5% | 1.5%
N#Cc1ccc(OCC(=O)OCC(=O)NC2CC2)cc1 | -4.9% | 1.8% | -2.4% | 6.1 | 2.5% | 0.6%
CC(C)c1ccc2[nH]c3c(c2c1)[C@@H]1CCN2C(=O)CCC[C@H](C3)[C@H]12 | 14.6µM* | 18.4µM* | 1.7% | 11.0 | 3.2% | .

Assay outcomes deposited in PubChem by National Center for Advancing Translational Sciences (NCATS).
